SMILES strings stand for the structures. Compounds without any hit were thinned out: in the full panel of roughly 83,000, 20% have a hit.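 Note: values are percent growth. 100 is the growth of untreated cells, values between 100 and 0 indicate rising inhibition; between -100 and 0 indicates cell death.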 A number with no mark means an inactive call. Activity calls are given as the source filed them. Rule for the calls: active = growth percent below 10; inactive = the rest.

The results in this text go back to PubChem BioAssay (NCI).

Assay in all cases: NCI-60 one-dose screen, 48 h (100 = growth as untreated, 0 = no growth, -100 = all killed)
Assay [1] deals with A549/ATCC NSCLC. The note with it: 10 µM unless noted.
Assay [2] relates to DU-145 prostate. To be noted: 10 µM unless noted.
Assay [3] has as its system MALME-3M melanoma. The note with it: 10 µM unless noted.
In assay [4] the test system is RXF 393 renal. To be noted: 10 µM unless noted.
The subject of assay [5] is SF-295 CNS. To be noted: 10 µM unless noted.
The test system of assay [6] is UACC-257 melanoma. To be noted: 10 µM unless noted.
Assay [7] concerns SNB-75 CNS. To be noted: 10 µM unless noted.
Assay [8] deals with SNB-19 CNS. To be noted: 10 µM unless noted.
In assay [9] the test system is LOX IMVI melanoma. The note with it: 10 µM unless noted.
Assay [10] concerns SK-MEL-28 melanoma. To be noted: 10 µM unless noted.
The test system of assay [11] is SK-MEL-2 melanoma. To be noted: 10 µM unless noted.
In assay [12] the test system is SN12C renal. To be noted: 10 µM unless noted.
For assay [13], the system named is A498 renal. To be noted: 10 µM unless noted.
In assay [14] the test system is MOLT-4 leukemia. The note with it: 10 µM.
Assay [15] deals with OVCAR-8 ovarian. The note with it: 10 µM unless noted.
Assay [16] relates to OVCAR-4 ovarian. To be noted: 10 µM unless noted.
The subject of assay [17] is SK-OV-3 ovarian. To be noted: 10 µM unless noted.
The subject of assay [18] is BT-549 breast. The note with it: 10 µM.
Assay [19] has as its system HCC-2998 colon. To be noted: 10 µM unless noted.
Assay [20] concerns HOP-62 NSCLC. The note with it: 10 µM unless noted.

As to `CSc1ccccc1NP1(=O)OCC(C)([N+](=O)[O-])CO1` (stereo unspecified), the growth in assay [1] is 95.9%; in assay [2], 109%; in assay [3] it was 120%; in assay [4] it was 97.6%; in [5], 100%; in assay [6], 106%. Further, the growth in [7] was 86%; in assay [8] it was 97.1%; in [9], 97.3%; in [10], 98.6%; in [11] it was 112%; in assay [12] it was 98%. Besides, the growth is 110% in assay [13]; 94.4% in assay [14]; 98% in assay [15]; 105% in [16]; 98.2% in assay [17]; 90.1% in [18]. The growth in [19] was 104%.
On to `CNC(=O)O/N=C(/C)c1ccc(Cl)cc1`, for which the growth in assay [20] is 99.4%; in assay [1] it was 99.3%; in assay [2], 114%; in assay [3], 101%; in assay [4], 110%; in assay [5] it was 101%. The growth in assay [6] was 104%; in assay [7], 87.4%; in assay [8], 112%; in assay [9], 106%; in [10] it was 105%; in [11], 97.2%. Moreover, the growth in assay [12] is 105%; in assay [13] it was 92.2%; in assay [14], 93.9%; in [15] it was 102%; in assay [16], 97.3%; in assay [17], 96.8%. Also, the figures for the growth in assay [18] and in [19] were 91.1% and 105%, respectively.
Turning to `C[C@]12CC[C@H]3[C@@H](C[C@@H]4N=C(c5ccc(O)cc5)S[C@@]45C[C@H](O)CC[C@]35C)[C@@H]1CC[C@@H]2O`, the growth was 46.7% in [20]; 52.1% in assay [1]; 63.8% in assay [2]; 72.4% in assay [3]; -46.3% (active) in assay [4]; -36.2% (active) in [5]. Further, the growth is 66.2% in assay [6]; 26.4% in [7]; 71% in assay [8]; 25.4% in [9]; 53.3% in assay [10]; 44.9% in assay [11]. Besides, the growth in assay [12] is 96.7%; in assay [13], 49.4%; in [14] it was -23.2% (active); in assay [15], 74.2%; in assay [16], 81.8%; in assay [17], 38.6%. Moreover, the results for the growth in assay [18] and in assay [19] were 59.3% and 95.3%, respectively.
As for `CCOc1ccc(C(O)CN(C)Cc2ccccc2)cc1Cl` (stereo unspecified), the growth in assay [1] was 102%; in assay [2], 103%; in [3] it was 104%; in [4], 90.5%; in assay [5], 96.1%; in assay [6] it was 108%. Further, the growth is 92.9% in assay [7]; 100% in assay [8]; 98.6% in assay [9]; 98.5% in assay [10]; 102% in [11]; 102% in assay [12]. Further, the growth in assay [13] is 90.5%; in assay [14] it was 96.3%; in assay [15], 105%; in assay [16], 103%; in assay [17] it was 109%; in [18] it was 106%. Further, the growth in [19] is 102%.
`CC(=O)C1CCC2C3CC=C4CC(OC(=O)Cc5ccc(N(CCCl)CCCl)cc5)CCC4(C)C3CCC12C` (stereo unspecified): the growth in assay [20] was 112%; in assay [1], 131%; in assay [2], 86%; in assay [3], 109%; in assay [4], 108%; in assay [5], 108%. The growth in assay [6] is 116%; in assay [7] it was 93.7%; in assay [8] it was 93.4%; in assay [10] it was 107%; in [11] it was 106%; in [12], 96.6%. The growth in assay [13] was 105%; in assay [14], 73%; in [15], 103%; in [16], 99.4%; in assay [17] it was 112%; in assay [18], 92%. Further, in assay [19], the growth was 93.7%.
For the compound `CC(C)CCC1(CCO)C(=O)NC(=S)NC1=O`, the growth in assay [20] is 105%; in assay [1], 91.9%; in [2] it was 107%; in [4], 120%; in [5] it was 103%; in [6], 100%. The growth in [7] is 99.8%; in [8] it was 105%; in assay [9] it was 104%; in [10], 116%; in assay [11] it was 101%; in [12] it was 100%. Moreover, the growth in [13] was 93.7%; in assay [14] it was 113%; in assay [15] it was 101%; in [16] it was 109%; in [17], 108%; in assay [18], 109%. Further, the growth in [19] is 107%.
`O=C(N/N=C/c1ccc(N(CCCl)CCCl)cc1)c1cc(=O)[nH]c(=O)[nH]1`: the growth is 106% in [1]; 91.4% in assay [2]; 101% in assay [3]; 95.2% in assay [4]; 87.2% in [5]; 101% in assay [6]. Also, the growth is 92.8% in assay [7]; 93.4% in [9]; 116% in [10]; 109% in assay [11]; 93.7% in [13]; 93.5% in [15]. In addition, the growth in assay [16] is 109%; in [18] it was 96.8%; in assay [19], 104%.
As for `C/C(=N/OC(=O)N(C)C)c1ccc(Cl)cc1Cl`, the growth was 98.2% in assay [20]; 97.3% in assay [1]; 109% in assay [2]; 97.6% in assay [3]; 112% in [4]; 98.6% in assay [5]. The growth in assay [6] was 101%; in [7], 79.2%; in [8], 103%; in assay [9], 97.8%; in assay [10], 110%; in [11], 88.8%. The growth in [12] is 96.8%; in assay [13] it was 90.9%; in assay [14], 90%; in [15] it was 106%; in [16], 113%; in [17], 94.6%. The growth in [18] is 97%; in assay [19], 102%.
